The full data set covers some 8,800 targets. This sample favours those with a hit. About 0.5% of all pairs of compound and target were hits.
Key:
Assay in all cases: log2 fold change, soluble protein after heating vs DMSO (PISA); higher = thermal stabilisation; K562 lysate, 10 uM; active = over 0.2 and 3.5 SD of the protein, either way, in both replicates (recomputed)
[1] = compound: C1=CC=C(C=C1)[C@H](COC2=CC3=C(C=C2)NC(=O)N3)NC(=O)C4=CC=CN(C4=O)CC5=CC(=C(C=C5)F)F
Procedure, shortened: (§1)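 Thermal stability, expressed as log-two fold change relative to solvent controls, is given from duplicates. Crude K562 extract in PBS pH 7.4 with 1 mM MgCl2, at 1 mg/mL protein, was treated with 10 μM compound for 30 min and heated in aliquots for 3 min across 48°C-58°C. After pooling, adjustment to 0.5% NP-40 at 4°C and centrifugation at 21,000xg for 90 min, supernatant protein was measured by TMTpro 16plex LC-MS/MS with channel sums equalised.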

[2] = compound: CC1=C(SC2=C1C(=N[C@H](C3=NN=C(N32)C)CC(=O)N)C4=CC=C(C=C4)Cl)C
Procedure, shortened: as §1

[3] = compound: CC1=C2C(=CC=C1)N=C(N(C2=O)C3=CC=CC=C3C)CN4C=NC5=C(N=CN=C54)N
Procedure, shortened: as §1

[4] = compound: Cc1sc2c(c1C)C(c1ccc(Cl)cc1)=N[C@@H](CC(=O)OC(C)(C)C)c1nnc(C)n1-2
Procedure, shortened: as §1

[5] = compound: c1ccc([C@@H]2C[C@H]2NC2CCNCC2)cc1
Procedure, shortened: as §1

Measured: log2 fold change

GEMIN5 (UniProt Q8TEQ6)
inactive: [1] -0.015 | [2] 0.025 | [3] 0.016 | [4] -0.002 | [5] 0.036

FBXO30 (UniProt Q8TB52)
Sequence of UniProt Q8TB52 (Q8TB52 whole entry, looked up): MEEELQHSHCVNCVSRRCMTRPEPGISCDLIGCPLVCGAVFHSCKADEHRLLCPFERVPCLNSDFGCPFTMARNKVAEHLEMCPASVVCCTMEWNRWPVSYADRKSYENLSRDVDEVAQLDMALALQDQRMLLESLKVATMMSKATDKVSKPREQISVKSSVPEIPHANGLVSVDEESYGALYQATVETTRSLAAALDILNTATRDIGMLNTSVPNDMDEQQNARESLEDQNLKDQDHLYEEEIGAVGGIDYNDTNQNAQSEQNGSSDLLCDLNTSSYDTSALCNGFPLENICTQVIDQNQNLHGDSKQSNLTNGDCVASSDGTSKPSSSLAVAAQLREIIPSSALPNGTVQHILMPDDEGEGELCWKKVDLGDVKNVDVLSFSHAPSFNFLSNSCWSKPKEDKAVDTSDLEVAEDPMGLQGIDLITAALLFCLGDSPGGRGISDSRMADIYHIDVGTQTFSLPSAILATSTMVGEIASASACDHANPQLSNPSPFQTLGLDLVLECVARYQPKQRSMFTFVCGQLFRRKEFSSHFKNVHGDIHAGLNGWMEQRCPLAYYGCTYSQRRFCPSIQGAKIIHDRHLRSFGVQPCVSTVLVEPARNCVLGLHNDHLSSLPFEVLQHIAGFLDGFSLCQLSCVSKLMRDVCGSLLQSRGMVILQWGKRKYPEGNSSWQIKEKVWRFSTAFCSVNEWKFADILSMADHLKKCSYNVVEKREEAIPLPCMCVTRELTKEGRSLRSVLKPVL
inactive: [1] -0.034 | [2] 0.011 | [3] -0.041 | [4] 0.036 | [5] 0.12

EIF1 (UniProt P41567)
Sequence of UniProt P41567 (P41567 whole entry, looked up): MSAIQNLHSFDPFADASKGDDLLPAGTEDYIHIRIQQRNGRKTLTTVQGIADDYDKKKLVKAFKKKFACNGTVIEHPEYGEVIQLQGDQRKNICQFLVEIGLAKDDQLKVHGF
inactive: [1] 0.146 | [2] -0.034 | [3] -0.031 | [4] -0.035 | [5] -0.114

FIG4 (UniProt Q92562)
Sequence of UniProt Q92562 (Q92562 whole entry, looked up): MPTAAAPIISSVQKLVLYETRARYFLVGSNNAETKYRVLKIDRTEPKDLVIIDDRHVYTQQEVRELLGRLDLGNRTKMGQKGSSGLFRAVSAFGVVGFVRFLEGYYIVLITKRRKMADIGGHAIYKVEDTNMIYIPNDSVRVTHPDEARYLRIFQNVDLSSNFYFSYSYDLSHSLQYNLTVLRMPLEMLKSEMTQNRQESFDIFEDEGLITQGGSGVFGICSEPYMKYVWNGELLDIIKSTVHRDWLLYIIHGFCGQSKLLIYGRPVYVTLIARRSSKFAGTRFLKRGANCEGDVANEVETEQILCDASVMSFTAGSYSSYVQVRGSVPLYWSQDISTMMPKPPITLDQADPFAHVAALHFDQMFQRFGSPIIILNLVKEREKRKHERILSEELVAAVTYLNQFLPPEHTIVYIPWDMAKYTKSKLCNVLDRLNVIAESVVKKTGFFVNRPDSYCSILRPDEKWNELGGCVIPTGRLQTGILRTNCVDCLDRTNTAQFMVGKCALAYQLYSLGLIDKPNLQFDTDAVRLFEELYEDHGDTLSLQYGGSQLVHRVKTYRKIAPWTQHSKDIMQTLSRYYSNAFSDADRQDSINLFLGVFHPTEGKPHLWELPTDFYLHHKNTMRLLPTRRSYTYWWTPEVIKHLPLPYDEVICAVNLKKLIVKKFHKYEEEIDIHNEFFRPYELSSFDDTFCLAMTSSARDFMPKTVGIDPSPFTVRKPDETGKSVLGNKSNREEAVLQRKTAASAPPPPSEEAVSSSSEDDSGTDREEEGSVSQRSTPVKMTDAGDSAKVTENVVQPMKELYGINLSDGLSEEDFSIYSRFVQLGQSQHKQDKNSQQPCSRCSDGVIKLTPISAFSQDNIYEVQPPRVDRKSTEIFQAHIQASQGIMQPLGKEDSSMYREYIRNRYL
inactive: [1] -0.107 | [2] -0.108 | [3] 0.037 | [4] 0.039 | [5] -0.037

FTSJ1 (UniProt Q9UET6)
Sequence of UniProt Q9UET6 (Q9UET6 whole entry, looked up): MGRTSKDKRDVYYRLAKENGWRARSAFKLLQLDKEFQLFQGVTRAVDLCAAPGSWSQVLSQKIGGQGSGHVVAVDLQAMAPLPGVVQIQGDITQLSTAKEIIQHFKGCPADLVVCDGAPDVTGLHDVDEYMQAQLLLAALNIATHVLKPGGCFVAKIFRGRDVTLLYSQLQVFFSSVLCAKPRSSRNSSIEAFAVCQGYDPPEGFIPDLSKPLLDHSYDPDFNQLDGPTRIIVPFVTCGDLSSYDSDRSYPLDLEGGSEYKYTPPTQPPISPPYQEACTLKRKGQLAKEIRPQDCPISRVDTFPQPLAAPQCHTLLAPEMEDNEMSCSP
inactive: [1] 0.016 | [2] 0.013 | [3] -0.025 | [4] -0.005 | [5] 0.048

FUBP3 (UniProt Q96I24)
inactive: [1] -0.052 | [2] 0.019 | [3] -0.007 | [4] -0.01 | [5] 0.011

FLT4 (UniProt P35916)
inactive: [1] 0.006 | [2] -0.04 | [3] -0.031 | [4] 0.098 | [5] -0.408

EMP3 (UniProt P54852)
Sequence of UniProt P54852 (P54852 whole entry, looked up): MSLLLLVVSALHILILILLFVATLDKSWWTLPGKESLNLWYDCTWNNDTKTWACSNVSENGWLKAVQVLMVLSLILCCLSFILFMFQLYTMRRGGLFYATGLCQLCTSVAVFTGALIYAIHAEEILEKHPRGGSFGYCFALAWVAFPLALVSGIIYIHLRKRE
inactive: [1] 0.026 | [2] -0.028 | [3] -0.038 | [4] -0.113 | [5] -0.345

DYNC1I2 isoform 5 (UniProt Q13409)
Sequence of UniProt Q13409 (Q13409 whole entry, looked up): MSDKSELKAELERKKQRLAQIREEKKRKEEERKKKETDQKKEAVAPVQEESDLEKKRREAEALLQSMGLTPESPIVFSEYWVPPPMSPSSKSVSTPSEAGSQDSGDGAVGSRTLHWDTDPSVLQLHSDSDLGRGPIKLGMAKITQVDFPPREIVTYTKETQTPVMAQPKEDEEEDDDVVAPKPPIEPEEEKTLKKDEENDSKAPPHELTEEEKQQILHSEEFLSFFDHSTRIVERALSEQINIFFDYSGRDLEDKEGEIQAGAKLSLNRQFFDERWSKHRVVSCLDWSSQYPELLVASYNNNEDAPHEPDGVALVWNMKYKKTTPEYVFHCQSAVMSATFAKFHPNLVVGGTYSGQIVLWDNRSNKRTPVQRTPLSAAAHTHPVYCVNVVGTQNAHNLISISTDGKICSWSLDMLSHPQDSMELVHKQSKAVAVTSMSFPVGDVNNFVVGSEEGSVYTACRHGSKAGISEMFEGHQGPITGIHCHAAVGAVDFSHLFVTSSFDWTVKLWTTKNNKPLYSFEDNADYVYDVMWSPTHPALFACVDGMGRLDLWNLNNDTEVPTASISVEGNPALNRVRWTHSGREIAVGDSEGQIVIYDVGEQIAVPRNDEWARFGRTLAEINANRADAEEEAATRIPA
inactive: [1] 0.049 | [2] -0.03 | [3] -0.012 | [4] -0.018 | [5] 0.021

EMC7 (UniProt Q9NPA0)
Sequence of UniProt Q9NPA0 (Q9NPA0 whole entry, looked up): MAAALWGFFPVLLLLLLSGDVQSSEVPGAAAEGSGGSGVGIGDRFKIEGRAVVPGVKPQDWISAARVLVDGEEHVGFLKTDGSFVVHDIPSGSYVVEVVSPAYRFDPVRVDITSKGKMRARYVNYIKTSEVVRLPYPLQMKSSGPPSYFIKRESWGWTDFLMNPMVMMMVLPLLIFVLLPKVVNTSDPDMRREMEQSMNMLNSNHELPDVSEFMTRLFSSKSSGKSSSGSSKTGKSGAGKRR
inactive: [1] 0.01 | [2] 0.02 | [3] 0.024 | [4] 0.005 | [5] -0.141

GALK1 isoform 2 (UniProt P51570)
Sequence of UniProt P51570 (P51570 whole entry, looked up): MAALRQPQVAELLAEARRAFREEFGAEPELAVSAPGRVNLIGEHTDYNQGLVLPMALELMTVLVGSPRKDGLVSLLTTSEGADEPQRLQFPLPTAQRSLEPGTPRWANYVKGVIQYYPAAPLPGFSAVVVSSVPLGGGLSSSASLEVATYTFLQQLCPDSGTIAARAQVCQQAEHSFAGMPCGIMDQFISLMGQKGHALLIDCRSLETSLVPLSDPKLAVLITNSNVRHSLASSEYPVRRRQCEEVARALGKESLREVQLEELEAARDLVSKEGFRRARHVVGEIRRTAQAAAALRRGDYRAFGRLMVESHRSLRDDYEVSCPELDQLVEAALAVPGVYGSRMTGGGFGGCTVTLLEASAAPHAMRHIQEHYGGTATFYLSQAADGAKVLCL
inactive: [1] 0.014 | [2] 0.027 | [3] 0.035 | [4] 0.006 | [5] 0.073

FYCO1 isoform 4 (UniProt Q9BQS8)
Sequence of UniProt Q9BQS8 (Q9BQS8 whole entry, looked up): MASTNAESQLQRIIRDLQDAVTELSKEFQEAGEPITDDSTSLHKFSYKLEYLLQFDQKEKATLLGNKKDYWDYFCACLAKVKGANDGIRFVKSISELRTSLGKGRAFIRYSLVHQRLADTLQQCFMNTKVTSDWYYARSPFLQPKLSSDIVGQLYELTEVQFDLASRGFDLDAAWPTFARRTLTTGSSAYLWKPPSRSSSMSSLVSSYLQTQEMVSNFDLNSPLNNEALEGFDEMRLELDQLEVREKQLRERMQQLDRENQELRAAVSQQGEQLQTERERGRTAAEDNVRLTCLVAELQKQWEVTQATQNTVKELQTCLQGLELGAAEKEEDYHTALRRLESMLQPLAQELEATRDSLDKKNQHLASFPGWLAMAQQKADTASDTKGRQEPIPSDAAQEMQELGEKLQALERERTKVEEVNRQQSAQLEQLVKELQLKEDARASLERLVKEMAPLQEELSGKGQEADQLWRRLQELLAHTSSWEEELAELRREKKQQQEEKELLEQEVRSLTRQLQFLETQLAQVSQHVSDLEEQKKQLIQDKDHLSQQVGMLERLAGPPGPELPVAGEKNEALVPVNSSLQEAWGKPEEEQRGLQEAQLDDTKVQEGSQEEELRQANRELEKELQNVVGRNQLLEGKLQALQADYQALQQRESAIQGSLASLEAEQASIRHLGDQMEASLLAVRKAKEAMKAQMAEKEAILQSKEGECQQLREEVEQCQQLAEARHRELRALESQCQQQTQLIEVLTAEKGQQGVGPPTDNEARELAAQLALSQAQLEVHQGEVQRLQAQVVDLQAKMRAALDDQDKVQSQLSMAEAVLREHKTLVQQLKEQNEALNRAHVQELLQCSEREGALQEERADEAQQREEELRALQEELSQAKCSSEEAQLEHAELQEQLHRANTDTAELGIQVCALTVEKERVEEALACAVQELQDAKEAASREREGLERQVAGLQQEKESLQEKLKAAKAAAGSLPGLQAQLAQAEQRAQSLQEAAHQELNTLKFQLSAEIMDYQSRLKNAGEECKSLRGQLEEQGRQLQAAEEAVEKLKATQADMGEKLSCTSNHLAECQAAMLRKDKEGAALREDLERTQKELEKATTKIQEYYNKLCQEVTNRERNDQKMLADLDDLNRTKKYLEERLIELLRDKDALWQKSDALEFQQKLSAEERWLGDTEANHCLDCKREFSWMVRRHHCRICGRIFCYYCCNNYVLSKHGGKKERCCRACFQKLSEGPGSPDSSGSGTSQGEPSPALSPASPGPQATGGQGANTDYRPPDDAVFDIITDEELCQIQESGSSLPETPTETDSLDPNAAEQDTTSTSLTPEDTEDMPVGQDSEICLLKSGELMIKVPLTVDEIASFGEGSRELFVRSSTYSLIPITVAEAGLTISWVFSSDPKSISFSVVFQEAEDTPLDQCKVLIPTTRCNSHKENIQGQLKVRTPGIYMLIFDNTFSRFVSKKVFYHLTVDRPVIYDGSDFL
inactive: [1] 0.01 | [2] 0.037 | [3] 0.03 | [4] 0.023 | [5] -0.1

FCHO1 (UniProt O14526)
inactive: [1] -0.026 | [2] 0.066 | [3] -0.025 | [4] 0.009 | [5] 0.027

Reference: the supplement of paper PMC10849652
